# Screening results: PubChem, National Center for Advancing Translational Sciences (NCATS)
# Rows were chosen to be rich in hits. Some 7.9% of all compounds tested hit in one or more screens of this group.
# Lassa entry inh – qHTS for Inhibitors of binding or entry into cells for Lassa Virus. 1.2% of 300,000 active. Lassa virus pseudotype entry inhibition, cell reporter. Potency, µM (titrated, usually from 37.9 µM), inactives show at the top dose activity change, negative = inhibition, actives largely listed as inhibitors; calls by dose curve; tested in HEK293 cells; also: potency is read from the fitted curve at half-maximal effect; nearly all actives have a fitted effect of over 50% in size
# HCMV inh – qHTS Assay for inhibitors of the human cytomegalovirus (HCMV). HFF cells, HCMV-luciferase reporter, 72 h; stronger effect = lower value. activity change, negative = inhibition, % at 57.5 µM. 4.5% of 410,000 active. AID 1259415, 2018; in the data active = activity change below about -60%; inconclusive = no clear call, values can overlap the other calls; inactive = above about -39%
#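 Inhibition of viral replication was scored as loss of reporter luminescence in HFFs infected with HCMV-luciferase (MOI 1 PFU/cell) for 72 h; compounds tested at 2 doses, normalized to buffer and Salinomycin controls.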
# HCV inhibitor – qHTS Assay for Inhibitors of Hepatitis C Virus (HCV) | Potency, µM (titrated, usually from 41.8 µM), without a hit: at the top dose activity change, negative = inhibition, usual class: inhibitors | 3.4% of 340,000 active | Huh7.5.1 HCVcc-Cre infection, luciferase reporter, 44 h; active = well fitted inhibition curve with a large enough effect; inconclusive = small, poorly fitted or top-dose-only effect, or another doubt; inactive = no such curve, though single readings can be large or run the other way; also: potency is read from the fitted curve at half-maximal effect
#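 Infectious HCVcc-Cre (~0.5 moi) was added to cells just after compound, with cells seeded 4 h earlier at 1,000 per well. Luciferase activity after 44 h culture reported infection; substrate was incubated 15 min at room temperature before reading.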
# FMDV inh – High Throughput Screening for Foot and Mouth Disease Virus Antivirals. FMDV antiviral cell-based qHTS. Potency, µM (titrated, usually from 57.9 µM), without a hit: at the top dose activity change, negative = inhibition, usual class: inhibitors. 1.2% of 410,000 active; calls by dose curve; tested in HEK293T cells; also: read-out not given here; potency is read from the fitted curve at half-maximal effect; nearly all actives have a fitted effect of over 45% in size
# MARV entry inh – qHTS for inhibitors of binding or entry into cells for Marburg Virus. Marburg virus pseudotyped entry inhibition, cell reporter. Potency, µM (top dose mostly 37.8 µM), for the others: at the highest dose activity change, negative = inhibition, most hits filed as inhibitors. 1.8% of 300,000 active. AID 540276, 2011; calls by dose curve; tested in HEK293 cells; also: potency is read from the fitted curve at half-maximal effect
# * = called active by the depositor; ? = inconclusive; · = no result given; + = active, no number; ! = a repeat was not active; [ ] = another dose, or the depositor's remark. % is scaled to controls: 0 for no effect and ±100 for the full control effect.
SMILES,Lassa entry inh,HCMV inh,HCV inhibitor,FMDV inh,MARV entry inh
Cc1ccc(NC(=O)c2cc3ccccc3oc2=O)cc1S(=O)(=O)N(C)C,?,·,-9.4%,?,?
COc1cc(Cl)c(NS(=O)(=O)c2cc(-c3cc(C)no3)ccc2OC)c(OC)c1,-6.8%[46.1 µM],-2.6,·,36.5%,·
NC(=O)c1ccccc1OCC(=O)N1CCC(Cc2ccccc2)CC1,·,-68.4*,8.91µM*,31.6µM*,·
CCc1cccc2c(C(=O)C(NC(C)CC)c3ccccc3)c[nH]c12 (centres undefined),16.4µM*,-21.6,11.2µM*,-16.2%,11.6µM*
Cc1ccc(CN2CCc3c(OCc4ccc(F)cc4)cccc3C2=O)cc1,7.08µM*,-80.7*,?,?,?
CCOc1ccc(N2CC(C(=O)NCCCc3ccccc3)CC2=O)cc1 (centres undefined),1.1%,-12.2,-3.0%,-12.2%,16.8%
COc1ccc(-c2noc(CNC(=O)c3ccco3)n2)cc1,21.1%[46.1 µM],8.7,·,5.5%,-1.3%[46.1 µM]
CCOc1ccc(Nc2cc(C)c3ccccc3n2)cc1,·,-20.5,-11.8%,32.9%,·
COc1ccc(OC)c(NC(=O)CN2C(=O)C(=O)N(Cc3ccccc3)C2=O)c1,·,45.0,5.1%,-1.0%,·
C/C(=N\NC(=O)c1ccc(C)cc1C)c1ccc2c(c1)Nc1ccccc1S2,?,0.1,3.55µM*,?,-29.7%
CCOc1ccccc1C(=O)Nc1c(C(=O)Nc2ccc(F)cc2)oc2ccccc12,?,-62.2*,·,-19.5%,?
CCC(NC(=O)Nc1cc(OC)ccc1OC)c1c(-n2cccc2)sc2c1CCN(CC)C2 (centres undefined),1.1%[46.1 µM],-72.8*,·,4.9%,·
CN(C(=O)c1cccc(NC(=O)Cc2ccc(NC(=O)C3CCCN(C(=O)C4CC4)C3)cc2)c1)C1CCCC1 (centres undefined),·,-1.6,?,-17.8%,·
CCc1ccc(-c2nc(CSCC(=O)N3CCN(c4ccccn4)CC3)c(C)o2)cc1,?,-18.1,15.8µM*,20µM*,-82.4%
CCCCCN1C(C(=O)c2ccccc2)=C(NC(=O)c2ccc(C)cc2)c2ccccc2S1(=O)=O,-21.2%[46.1 µM],-39.9,·,-4.7%,?
COc1cc(CC2C(=O)OCC2C(=O)c2ccc3c(c2)OCO3)cc(OC)c1OC (centres undefined),9.9%[46.1 µM],23.9,24.7%,-14.4%,22.7%
CNS(=O)(=O)c1cccc(C(=O)OCC(=O)c2ccc3[nH]c(=O)[nH]c3c2)c1,0.9%,-11.0,9.5%,17.7%,2.6%
Nc1ccc(N2CCN(c3ccc(Cl)c(Cl)c3)CC2)cc1,-25.3%,-85.2*,?,0.2%,2.6%
Cc1ccc(SSc2cc(C)ccc2N)c(N)c1,·,-80.8*,?,13.5%,·
Cc1cccc2cc(CN(CC3CCCO3)C(=O)c3ccccc3F)c(N(C)C)nc12 (centres undefined),·,·,·,3.4%,·
O=C(Cn1nc(-c2ccccc2Cl)ccc1=O)Nc1ccccc1-c1ccccc1,-19.6%,-64.1*,?,-16.7%,-19.5%
CCCCCN1C(C(=O)c2ccccc2)=C(OC(=O)CC)c2ccccc2S1(=O)=O,?,-104.4*,·,-1.3%,?
O=S(=O)(c1ccccc1)c1cnn(-c2ccccc2)c1-c1ccc(F)cc1,-13.9%,-61.5*,?,?,?
C[C@H]1CC[C@H]2C(=O)O[C@H](CO)CN2[C@H]1c1ccc(Br)cc1,?,·,·,·,-20.5%[14.2 µM]
CCN1[C@@H]2c3cccc(=O)n3C[C@H]1[C@H](CO)[C@H]2C(=O)OC,·,-5.1,·,·,·
SMILES,Lassa entry inh,HCMV inh,HCV inhibitor,FMDV inh,MARV entry inh
COc1cc(C2C(C(=O)Nc3ccccc3C)=C(C)Nc3ncnn32)ccc1OCC(N)=O (centres undefined),-3.4%[46.1 µM],5.1,·,-4.4%,·
O=C(CN1CCCC1)Nc1ccccc1C(=O)c1ccccc1,·,-34.3,-3.5%,-8.6%,·
C=C(C)COc1ccc(-c2[nH]ncc2-c2ccc(Br)cc2)c(O)c1,?,-94.3*,?,-18.1%,3.26µM*
O=c1n(CCCN2CCN(C3CCCC(Cl)C3)CC2)nc2ccccn12 (centres undefined),·,·,·,·,40.3%
COc1ccc(-c2ccc(C(=O)N3CCc4c(cnc(C)c4CNS(=O)(=O)N(C)C)C3)o2)cc1,·,·,·,-0.4%,·
CSCC(C)N1CCC(n2nccc2NC(=O)CCCc2ccccc2)CC1 (centres undefined),·,+,6.1%,-7.9%,·
S=C(NCCN(C1CCCCC1)C1CCCC1)Nc1cccc(Cl)c1,?,-84.6*,12.6µM*,-16.5%,?
CC1CN(Cc2cccn2-c2ncccn2)Cc2cc(Cl)ccc2O1 (centres undefined),·,·,·,-13.8%,·
CCOC(=O)c1ccc2nc(NC(C)=O)sc2c1,?,117.7,-14.0%,24.4%,?
CCCC1(C)C(C#N)(C#N)C1(C#N)C#N,4.11µM*,·,·,·,16.4µM*
N=c1n(CCN2CCCCC2)c2ccccc2n1CC(O)c1cccc(Br)c1 (centres undefined),?,?,12.6µM*,?,11.2µM*
Clc1ccc(CSc2nc3ccncc3[nH]2)cc1,·,68.3,-10.9%,-58.6%,·
O=C(NCc1cccs1)Nc1cccc(Cl)c1,3.1%,18.3,-13.6%,70.3%,-7.5%[46.1 µM]
CSc1nc(-c2ccco2)cc(-c2ccccc2)c1C#N,-1.2%,-8.7,?,-23.5%,-25.8%
Cc1cc(NC(=O)C(C)SCC(=O)OCC(=O)Nc2c(C)cccc2C(C)C)no1 (centres undefined),7.3%,?,13.9%,-17.9%,21.4%
Cc1cc(C)c2cccc(N)c2n1,-1.3%[46.1 µM],-37.6,6.0%,-15.2%,12.2%[46.1 µM]
COc1ccc(C(=O)NCc2ccccc2)cc1S(=O)(=O)N1CCCc2ccccc21,?,-27.2,11.2µM*,46.8%,-24.1%
O=C(NCCCN1CCCCC1)c1ccc2c(=O)n(CCc3ccccc3)c(=O)[nH]c2c1,-27.4%,-2.1,6.31µM*,8.0%,?
COc1ccc(Nc2nc(NCC3CCCO3)c3ccccc3n2)c(OC)c1 (centres undefined),-25.9%,-90.7*,10µM*,?,?
Cc1nsc2c1ccc1ccccc12,-9.1%,-36.6,-0.4%,14.5%,24.2%[46.1 µM]
COc1ccc(-n2sc3ccc(F)cc3c2=O)cc1,·,-5.1,2.82µM*,-59.0%,·
CC(=O)[C@H]1CC[C@@H](c2ccccc2)N(S(=O)(=O)c2ccc(C)cc2)C1,·,18.2,·,-3.2%,·
CCN1CCN(c2ncc3c(n2)CCN(Cc2ccccc2C)C3)CC1,-15.4%[46.1 µM],-4.8,·,-18.9%,·
O=C(c1cccc(Oc2ccccc2)c1)N1CCN(c2ccccn2)CC1,?,-71.6*,?,-13.5%,?
COc1ccc(NC2CCCN(C(=O)C3=NNC(=O)CC3)C2)cc1 (centres undefined),·,5.6,·,-16.1%,·
CCOC(=O)CN1C(=O)[C@]2(O[C@H](COc3ccccc3)CC3=CCCC32)c2c(Br)cccc21 (some centres undefined),?,·,·,·,5.4%[14.2 µM]
CC1CCN(C(=O)COC(=O)C23CC4CC(CC(O)(C4)C2)C3)CC1,·,3.3,6.1%,44.9%,·
O=C(c1ccncc1)c1ccc(N2CCN(C3CC(=O)N(Cc4cccs4)C3=O)CC2)cc1 (centres undefined),·,0.0,?,25.1µM*,·
